Results as given in PubChem BioAssay AID1845227 (National Center for Advancing Translational Sciences (NCATS), 2023).
Results filed as inconclusive are left out. Unmarked numbers belong to inactive results. Active and inactive are the calls of the source. Calls come from the whole dose curve; as a rule, active = well fitted inhibition curve with a large enough effect; inconclusive = small, poorly fitted or top-dose-only effect; inactive = no such curve, though single readings can be large or run the other way.
Potency is the fitted concentration of half-maximal effect.

These molecules were tested against Luciferin 4-monooxygenase (Photinus pyralis) (UniProt P08659) (assay: Confirmatory firefly luciferase (FLuc) qHTS assay for identification of artifact compounds). Conditions: purified FLuc enzyme, luminescence, 5 min; series mostly up to 38.9 µM; activity change, negative = inhibition: at the top concentration.
From the text: PI: Alexander Tropsha Ph.D. UNC Eshelman School of Pharmacy University of North Carolina, Chapel Hill, North Carolina Hits from high-throughput screening (HTS) of chemical libraries are often false positives due to their interference with the assay detection technology. In response to this problem, we generated the largest publicly available library of chemical liabilities and developed a free webtool to predict HTS artifacts, both of which are described herein. More specifically, we generated, curated, and integrated HTS datasets for thiol reactivity, redox activity, and luciferase (firefly and nano) activity. Using these curated datasets, we developed and validated several Quantitative Structure-Interference Relationship (QSIR) models to predict nuisance behavior. […] These models were employed for virtual profiling of the National Center for Advancing Translational Science's (NCATS) in-house library, and 256 compounds for each assay were selected for the experimental validation of nuisance behavior. The BA for these external predictions ranged from 58 to 78% for compounds within the applicability domains of the models. […] The models developed in this study, along with aggregation models previously developed by our group (SCAM Detective) were implemented in "Liability Predictor," an online tool which may be used as part of chemical library design or for triaging HTS hits. Both the models and the curated datasets are publicly available at https://liability.mml.unc.edu/.
PROTOCOL TABLE SEQUENCE No. (e.g., 1, 2, 3, etc.); […] (e.g., Cells, Incubation, Reagent, etc.); VALUE; DESCRIPTION. 1; Reagent; 3 uL; Luciferase substrate mixture. 2; Compounds and control; 16 nL; Kalypsis pin tool (Wako USA) equipped with a 1536-well pin head. 3; Incubation; 15 min. 4; Reagent; 1 uL; Luciferase enzyme. 5; Incubation; 5 min. 6; Detection; Luminescence, ViewLux microplate reader. NOTES (numbers refer to Sequence numbers above) 1. 3 uL of luciferase substrate mixture containing D-luciferin and ATP (final concentrations of 10 uM and 10 uM, respectively) in assay buffer (10 mM Mg-acetate, 0.01% Tween-20, 0.05% bovine serum albumin, 50 mM Tris acetate, pH 7.6) was dispensed into all wells of a 1536-well assay plate (solid-bottom white plate; Greiner Bio One, Monroe, NC). 2. A Wako Pin-tool (Wako Automation, Richmond, VA) was used to transfer 16 nL of compounds (consisting of 7-plates in qHTS format, final concentration range 18.3 nM to 114 uM) or control PTC124 (final concentration range 1.22 nM to 40 uM). 3. 15 min. incubation at room temperature protected from light. 4. 1 uL of luciferase enzyme (final concentration 10 nM, Photinus pyralis luciferase) or buffer was dispensed for a final assay volume of 4 uL. 5. Plates were centrifuged (121xg, 15 seconds) and incubated for 5 minutes. 6. Samples were read for luminescence on a ViewLux CCD imager (PerkinElmer). Data were normalized to no-enzyme (0% activity) and no-inhibitor (DMSO; 100%) controls and the resulting percent inhibition data were fitted to a 4-parameter Hill equation using NCATS in-house software.
With `CN(C)[C@@H]1C(=O)C(C(N)=O)=C(O)[C@@]2(O)C(=O)C3=C(O)c4c(O)ccc(Cl)c4[C@@](C)(O)[C@H]3C[C@@H]12` the “activity change, negative = inhibition” value was -8.7% [at 13.1 µM]. `COC(=O)[C@]1(C)CC[C@@]2(C)CC[C@@]3(C)C4=CC=C5C(=CC(=O)C(O)=C5C)[C@@]4(C)CC[C@@]3(C)C2C1` (stereo not given in full) was tested, and the “activity change, negative = inhibition” value was -15.8%. `C[C@@]12CCC(OS(=O)(=O)O)C[C@@H]1CCC1C2CC[C@]2(C)C(=O)CCC12` (stereo not given in full) was tested, and the “activity change, negative = inhibition” value was 11.6%. In the case of `CC(=O)OCC(=O)[C@H]1CC[C@H]2[C@@H]3CC[C@H]4C[C@H](O)CC[C@]4(C)[C@H]3C(=O)C[C@]12C`, the “activity change, negative = inhibition” value is reported as 4.2% [at 13.1 µM]. In the case of `O=C(O)c1cc[c]([Hg][S]c2ncnc3nc[nH]c23)cc1`, the Potency is reported as 12.2 µM (active).
